# Data reported in PubChem BioAssay AID909 (National Center for Advancing Translational Sciences (NCATS), 2007).
# The list shows a part of the results. Inconclusive results are not listed. Unmarked numbers belong to inactive results. Activity calls are given as the source filed them. Calls come from the whole dose curve; as a rule, active = well fitted inhibition curve with a large enough effect in the main read-out, with a control signal flat; inconclusive = small, poorly fitted or top-dose-only effect, or a change in a side signal; inactive = no such curve, though single readings can be large or run the other way.
# Target: Caspase-7 (Homo sapiens) (UniProt P55210)
# Sequence (P55210 24-198 limits assumed): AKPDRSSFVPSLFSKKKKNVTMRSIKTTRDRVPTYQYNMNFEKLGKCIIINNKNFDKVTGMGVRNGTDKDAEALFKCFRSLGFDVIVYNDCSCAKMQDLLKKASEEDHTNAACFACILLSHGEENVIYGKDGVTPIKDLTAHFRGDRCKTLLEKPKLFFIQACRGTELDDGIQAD
# Sequence (P55210 207-303 limits assumed): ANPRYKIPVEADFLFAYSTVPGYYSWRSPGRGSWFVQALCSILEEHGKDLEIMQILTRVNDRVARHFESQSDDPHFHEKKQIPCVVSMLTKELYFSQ
# Assay: Concentration-Response Counterscreen for Redox Active Inhibitors of Caspase-7: Catalase
# Details: Caspase-7 Ac-DEVD-AFC fluorescence rate, catalase buffer; series mostly up to 57.5 µM; activity, negative = inhibition: at the top concentration
# Description: NIH Molecular Libraries Screening Centers Network [MLSCN] NIH Chemical Genomics Center [NCGC] MLSCN Grant: 1 X01 MH078950-01 PI Name: Dr. James Wells, Dr. Enrique Perez-Paya, Dr.Janice Williams, Dr. Dennis Wolan, a person NCGC Assay Overview: The caspases (Cysteine Aspartyl Protease) comprise a related family of 14 dimeric proteases that are critical mediators of apoptosis (programmed cell death) and inflammation. The caspases represent an important class of drug targets for stroke, ischemia, cancer and inflammatory diseases. […] One goal of this project was to identify compounds that act as allosteric inhibitors via stabilizing the procaspase form of the enzyme. […] After initiation of the assay with substrate the plates were rapidly read using an automated robotic system (Kalypsys, Inc.) to maintain consistent timing. […]
# NCGC Assay Protocol Summary: Caspase 7 was prepared in buffer (50 mM HEPES pH 7.5, 50 mM KCl, 200 mM NaCl, 50 units/well catalase (from bovine liver, Sigma cat#100), 0.1% CHAPS) at a concentration of 66.6 nM and 3 uL was dispensed to all wells using black solid Kalypsys 1536-well plates. […] The plates were then exposed using 405 nm excitation/520 nm emission filters for 4 sec and read at 20 sec intervals for 3 min. […]
SMILES,Potency,"activity, negative = inhibition"
N#CC1=C(N)Oc2cc(O)ccc2C1C1CCCCC1 (configuration not stated),31.6 µM (active),
CCN1C(=O)/C(=C2/Sc3ccccc3N2CCCS(=O)(=O)O)SC1=S,,-22.9%
